# Shown is part of a subset that was picked to be rich in hits.
# Tg IFNy HTS – T. gondii growth inhibition with IFN-gamma, primary screen, cell-based; AID 1259416, 2018; activity change, negative = inhibition, % (concentration not given with the values); Toxoplasma gondii growth in IFN-gamma-treated host cells; hits give low values; 69,000 tested, 3.8% active; in the data active means activity change below about -70%, passing the limit was not always enough;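 further: host cells are HeLa cells infected with Toxoplasma gondii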
# * marks the source's active call; other numbers are inactive results; i = inactive; ! = a repeat was not active.
SMILES,Tg IFNy HTS
C=CCO[C@H]1CN(C(=O)Cc2ccsc2)[C@H]2COC[C@@H]12,35
Cc1nc(C(Cc2c[nH]c3ccccc23)NS(=O)(=O)c2ccc(F)c(C)c2)cc(=O)[nH]1 (centres undefined),23
Cc1oc(-c2ccc(C(=O)NCCc3ccc(Cl)cc3)cc2)nc1CN1CCc2ccccc21,-64
CCCCCS(=O)(=O)CCCCCCCCCCn1c(-c2ccc(O)cc2)c(C)c2cc(O)ccc21,-79*
CCN1CCOC2(CCN(C(=O)c3ccsc3)CC2)c2ccccc21,-13
CC(CCn1cccn1)NC(=O)C(C)(C)c1ccccc1 (centres undefined),8
CCOc1cccc(C2c3[nH]c4ccccc4c3CCN2C(=O)Cc2cccs2)c1 (centres undefined),i
CCc1cnc(N2CCC3(CC2)OC(C(=O)NCC(C)C)Cn2ccnc23)nc1 (centres undefined),-103*
Cc1ccc(-c2nc(Cn3nnc(C(=O)Nc4ccccc4)c3C)c(C)o2)cc1,1
CC(C)C1CN(C(=O)c2n[nH]c3c2CCC3)CCCN1CC1CC1 (centres undefined),8
CC(C)c1cc(C(=O)NCCn2ncc(-c3ccc(Cl)cc3)c2-c2nccn2C)on1,-12
S=C(NCCc1ccccn1)NN1C2CSC1CS2,-84*
Cc1nc(-c2ccccc2)nc2c1CCN(c1cnccn1)CC2,66
CCOc1ccccc1-c1nc(Cn2ccn3nc(-c4ccccc4OC)cc3c2=O)c(C)o1,i
COc1ccc(C)cc1NC(=O)N1CCc2nc(-c3ccc(C)cc3)sc2C1,-13
CNC(=O)c1cc2c(nc1NCC(C)C)CCN(C(=O)NCC(C)C)CC2,-67
COc1ccccc1-c1nc(Cn2nnc(C(=O)Nc3cc(Cl)ccc3C)c2C)c(C)o1,12
O=C1Cc2cc(-c3cccc(-n4cccn4)c3)ccc2N1,-93*
O=C(O)c1cc([N+](=O)[O-])ccc1NCCCc1ccccc1,30
Cn1c(-c2ccccc2)cnc1SCC(=O)Nc1ccc(Cl)cc1,7
CCc1ccc(S(=O)(=O)N2CCC3(CC2)Nc2ccccc2-n2cccc23)cc1,-2
Cc1nc(C(Cc2ccsc2)NC(=O)c2c(-c3cccnc3)noc2C)sc1C (centres undefined),8
O=C(c1cc2cccnc2n(Cc2ccc(F)cc2)c1=O)N1CCCC1,50
COc1ccc(-c2noc(-c3c(O)c4cc(C)ccc4[nH]c3=O)n2)c(OC)c1,28
CNC(=O)C1CCC2(CCN(c3nncs3)CC2)CO1 (centres undefined),20
SMILES,Tg IFNy HTS
COC(=O)c1sccc1S(=O)(=O)N1CCCC2(CC1)CN(C)C(=O)O2 (centres undefined),5
NC(=O)C(c1ccccc1)(c1ccc(F)cc1)c1ccc(F)cc1,15
O=c1nc(Nc2ccc(OC(F)(F)F)cc2)c2ccccc2o1,-62
COc1ccc(NC(=O)Cn2c(=O)cc(C(=O)N3CCCCC3)c3ccccc32)cc1Cl,2
O=C(NCCS(=O)(=O)c1ccc(F)cc1)c1cnn2c(-c3ccccc3)ccnc12,-2
O=C1OC(=O)C2C3CCC(O3)C12 (centres undefined),-75*
N#Cc1c(-c2ccccc2)cc(-c2ccc(Cl)cc2)nc1N,10
CC1(C)CNC(=O)c2nc(-c3ncc[nH]3)[nH]c2C1,27
CC(=O)NCC1CCC2(CCN(Cc3cc4n(n3)CCCNC4)CC2)O1 (centres undefined),-44
CCc1nc(OCC(=O)Nc2cc(C)cc(C)c2)c2ccccc2n1,-6
CC(CN(C)C(=O)c1c(O)cccc1O)N1CCOCC1 (centres undefined),4
CCOc1cccc(C2c3[nH]c4ccccc4c3CCN2C(=O)c2ccc(OC)cc2)c1 (centres undefined),-93*
CCc1nc(SCC(=O)N2Cc3cnc(-c4ccccc4)nc3C2)n[nH]1,86
COCc1nc2c(o1)CN(C(=O)NCc1ccccc1)C2,4
CCN1CCN(Cc2c(C)nn(C)c2OC)CC(Cc2ccccc2-c2ccccc2)C1=O (centres undefined),8
COCC1CN(C(=O)COc2ccccc2C)Cc2ncn(C)c21 (centres undefined),-5
COc1ccccc1-c1nc(CN(c2ccccc2OC)S(=O)(=O)c2ccc(C)cc2)c(C)o1,-5
COc1ccc(S(=O)(=O)Nc2ccc3c(c2)OC[C@@H](C)N(Cc2cc(F)ccc2F)C[C@@H](C)[C@H](OC)CN(C)C3=O)cc1,-90*
CN(C)S(=O)(=O)N1CCOCC(C(=O)O)C1 (centres undefined),-55
O=C1CCc2cc(S(=O)(=O)NCCc3ccccc3)cc3c2N1CCC3,-5
O=C(CO)N1CCC2(CC1)OCCN(c1ncccn1)c1ccccc12,-26
CC(C)N1CCO[C@H]2CCN(C(=O)c3cn(C)cn3)C[C@H]21,-4
Cc1ccccc1C(=O)O/N=C1\C(=O)c2ccccc2-c2ccccc21,-86*
Cc1ccc2c(c1)NC1(CCN(C(=O)Nc3cccc(C(F)(F)F)c3)CC1)c1cccn1-2,81
Cc1cccn2cc(-c3ccc(NC(=O)CNC(=O)c4ccccc4)cc3)nc12,61
SMILES,Tg IFNy HTS
C/C=C/c1ccc(C2[C@H]3CNC[C@@H]2N3C(=O)NC2CCCCC2)cc1 (some centres undefined),-76*!
Cc1ccc(Nc2nc(C(=O)Nc3ccc(C)cc3C)nc3ccccc23)cc1,92
CN(C)C(=O)c1cccc(-c2ccc(C3[C@@H]4CN(Cc5ccccc5F)C[C@H]3N4)cc2)c1 (some centres undefined),-6
Cc1nc(-c2ccccc2)sc1CCNC(=O)C(=O)Nc1ccc([N+](=O)[O-])cc1,20
CCOCC12CCCOC1CCN(Cc1ccc(C)s1)C2 (centres undefined),-88*
C=CCN1C(=O)CCC12CCC(NC(=O)c1ccc[nH]1)CC2 (centres undefined),1
COc1ccccc1Nc1nc(-c2nnc(-c3cccc(C)c3)o2)nc2ccccc12,-86*
Cc1cccc(-c2nnc(-c3nc(NCc4cccnc4)c4ccccc4n3)o2)c1,232
COc1cccc(C#Cc2ccc3c(c2)O[C@H](CN(C)C(=O)CN2CCOCC2)[C@H](C)CN([C@H](C)CO)S3(=O)=O)c1,6
Fc1cc(Oc2ccc(C(F)(F)F)cn2)cc(F)c1CN1CCCC1,51
CC(C)CN1C(=O)CO[C@H]2CN(C(=O)COc3ccccc3)C[C@@H]21,-41
Cc1cc(C)c(N(Cc2ccccc2)S(=O)(=O)c2ccc(OCCNC(=O)c3cc4ccccc4o3)cc2)c(C(=O)NO)c1,-72*!
O=C(NCc1ccco1)N1CCC2(CC1)Nc1cccnc1NC2=NCc1ccccc1,-52
CN1C[C@H](C(=O)N[C@]2(C)O[C@@]3(O)[C@@H]4CCCN4C(=O)[C@H](Cc4ccccc4)N3C2=O)C[C@@H]2c3cccc4[nH]cc(c34)C[C@H]21,4
CCN1CC(C(=O)N2CCCC(COc3ccc(F)cc3)C2)CC1=O (centres undefined),7
Cc1ccc(-c2nc(CCNC(=O)C(=O)Nc3c(C)cccc3C)cs2)cc1,-50
OC(COCC1CC=CCC1)CN(Cc1ccccc1)Cc1ccccc1 (centres undefined),-60
COc1ccc(NC2C3CCCC2CNC3)c(OC)c1 (centres undefined),i
COc1ccc(C(=O)N2CCC(c3nc(C(=O)N4CCCC4)c(C)o3)CC2)cc1OC,41
O=C(c1cc2cccnc2n(Cc2ccc(F)cc2)c1=O)N1CCN(c2ccccc2)CC1,-61
C[C@@H]1CN([C@H](C)CO)S(=O)(=O)c2ccc(C#CC3(O)CCCC3)cc2O[C@H]1CN(C)C(=O)Nc1cccc(F)c1,-90*
Cc1ccc(C(=O)Nc2ccc(-c3nc(Cn4nc(C)c(C)c4C)c(C)o3)cc2)cc1,-88*
O=C1NCC(=O)N2CCN(C(=O)CN3CCC(c4ccccc4)CC3)CC12 (centres undefined),2
CCCc1cn(CC2CCN(C(=O)c3ccc4c(c3)OCO4)CC2)nn1,1
CCn1c(=O)c(-c2nc(-c3cccc(OC)c3)no2)c(O)c2ccc(F)cc21,93
FC(F)(F)c1ccncc1-c1ncc(-c2cccc(Cl)c2)o1,-95*
